Experimental findings from PubChem BioAssay (Tox21) are described below.

Records with an inconclusive call do not appear. Where a call stands in place of a potency, no number is given. Active and inactive are the calls of the source. Calls follow the shape of the full dose curve.

A short description of the experiment: qHTS assay for small molecules that induce genotoxicity in human embryonic kidney cells expressing luciferase-tagged ATAD5 - cell viability (AID 651634). Also: nearly all actives have a fitted effect of over 25% in size. Conditions: HEK293T ATAD5-luc cells viability, CellTiter-Fluor, 15.5 h; series mostly up to 83.3 µM. The text has this: National Center for Advancing Translational Sciences [NCATS]
NIH Chemical Genomics Center [NCGC]
U.S. Environmental Protection Agency [EPA]
National Institutes of Environmental Health Sciences [NIEHS]
National Toxicology Program [NTP]
U.S. Food and Drug Administration [FDA]
Enhanced Level of Genome Instability Gene 1 (ELG1; human ATAD5) protein levels increase in response to various types of DNA damage. Using a luciferase reporter-gene tagged with ElG1, a cell-based assay [developed by Kyungjae Myung, NHGRI, NIH] was used to measure the induction of ATAD5 in human embryonic kidney cells (HEK293T). So, increase in luciferase activity can be used to identify the compounds that cause genetic stress. In addition to genotoxicity, these cells were also used to test for cytotoxicity by measuring the protease activity within live cells.
Tox21 Assay Protocol Summary:
For cytotoxicity screening, 2,000 cells in 5 uL/well were dispensed into white, solid-bottom 1536-well plates using a Multidrop Combi (Thermo Scientific) dispenser. Following transfer of 23 nL compound or DMSO vehicle by a pin tool, the plates were incubated 15.5 hr at 37C and 5% CO2. 1 ul CellTiter-Fluor reagent (Promega, Madison, WI) was then added to each plate and following 30 min incubation at 37C, fluorescence intensity was quantified on a ViewLux CCD-based plate reader.
A general note: Quantitative high-throughput screening tests each substance at several concentrations.
For `CCC(C)(C)c1cc(-n2nc3ccccc3n2)c(O)c(C(C)(C)CC)c1`, the Potency entry was “inactive”.
As for `ClCCOCOCCCl`, the entry is “inactive”; as for `CCOP(=S)(OCC)SCSP(=S)(OCC)OCC`, “inactive”.
As for `O=C(N[C@H]1CN2CCC1CC2)c1cc2ccoc2cn1`, the entry is “inactive”; as for `CCCCc1c(C)nc(NCC)[nH]c1=O`, “inactive”.
The same measure for `Nc1cnn(-c2ccccc2)c(=O)c1Cl`: “inactive”.
Regarding `CC(C1CC1)C(O)(Cn1cncn1)c1ccc(Cl)cc1` (stereo not given), the Potency result is “inactive”.
In the case of `CNNC`, the Potency entry was “inactive”.
For the compound `CC(C)[N+](=O)[O-]`, the Potency entry is “inactive”.
The same measure for `O=P(O)(Oc1ccccc1)Oc1ccccc1`: “inactive”; for `CCC#N`: “inactive”; for `N#Cc1c(Cl)cccc1Cl`: “inactive”.
The same measure for `O=C(NCO)NCO`: “inactive”; for `COc1cc(OC)nc(Sc2cccc(Cl)c2C(=O)O)n1`: “inactive”; for `CCOP(=S)(Oc1cnc(C(C)(C)C)nc1)OC(C)C` (stereo not given): “inactive”.
With `OC(c1ccc(F)cc1)(c1cncnc1)c1ccccc1Cl` (stereo not given), the Potency entry is “inactive”.
As for `CCS(=O)(=O)C(C)(C)S(=O)(=O)CC`, the entry is “inactive”; as for `CCOC(=O)NC(=S)Nc1ccccc1NC(=S)NC(=O)OCC`, “inactive”.
`O=c1oc2ccccc2c(O)c1C1CCCc2ccccc21` (stereo not given): the Potency result was “inactive”.
The same measure for `CN1C[C@@H](NS(=O)(=O)N(C)C)C[C@@H]2c3cccc4c3c(cn4C)C[C@H]21`: “inactive”; for `CC(N)=S`: “inactive”.
The same measure for `COc1cccc(C(=O)NN(C(=O)c2cc(C)cc(C)c2)C(C)(C)C)c1C`: “inactive”; for `O=C1OC(=O)C2C1C1(Cl)C(Cl)=C(Cl)C2(Cl)C1(Cl)Cl` (stereo not given): “inactive”; for `CCN(CC)CCOC(=O)C(C)(c1ccccc1)c1ccccc1`: “inactive”.
The same measure for `CCOC(=O)N(C)C(=O)CSP(=S)(OCC)OCC`: “inactive”; for `CNC(=O)O/N=C(\C)SC`: “inactive”; for `CN/C(=N\[N+](=O)[O-])NCC1CCOC1` (stereo not given): “inactive”.
With `N#CC(O)c1ccccc1` (stereo not given), the Potency result is “inactive”.
As for `C=C(C)[C@@H]1CC=C(C=O)CC1`, the entry is “inactive”; as for `CCCSP(=S)(OCC)Oc1ccc(Cl)cc1Cl` (stereo not given), “inactive”; as for `Nc1ccccc1Cl`, “inactive”.
The same measure for `CC(Cl)(Cl)[N+](=O)[O-]`: “inactive”.
As for `CCCSC(=O)Cl`, the entry is “inactive”.
On to `C#CCN1C(=O)COc2cc(F)c(N3C(=O)C4=C(CCCC4)C3=O)cc21`, for which the Potency entry is “inactive”.
As for `COc1cc(C[C@@H](C)N)c(OC)cc1C`, the entry is “inactive”.
As for `O=C(Cc1ccccc1)OCc1ccccc1`, the entry is “inactive”; as for `O=[N+]([O-])c1cc(Cl)c(Cl)c(Cl)c1`, “inactive”; as for `CCN(CC)C(=O)[C@@H]1C=C2c3cccc4[nH]cc(c34)C[C@H]2N(C)C1`, “inactive”.
The same measure for `CCCCOC(=O)c1ccccc1N`: “inactive”.
Regarding `O=C(O)c1cccc(Cl)c1`, the Potency result was “inactive”.
